BAZ2B block – qHTS Assay for Inhibitors of BAZ2B; Bromodomain adjacent to zinc finger domain protein 2B (Homo sapiens), Q9UIF8; AlphaScreen BAZ2B-H3K14Ac peptide displacement; Potency, µM (doses to about 114 µM), without a hit: at the top dose activity change, negative = inhibition, usual class: inhibitors; 360,000 compounds, 4.4% hits; AID 504333, 2011; also: % is scaled to controls: 0 for no effect and ±100 for the full control effect; nearly all actives have a fitted effect of over 60% in size
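AlphaScreen displacement: compounds (up to 110uM) incubated 30 min at room temperature with a preformed 50 nM BAZ2B/50 nM biotinylated H3K14Ac peptide complex in PBS pH 7.4 with Tween-20. Donor and acceptor beads at 10 ug/mL final added, 20 min light-protected before reading.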
JMJD2A Tudor – qHTS Assay for Inhibitors of JMJD2A-Tudor Domain; Lysine-specific demethylase 4A (Homo sapiens), O75164; AlphaScreen JMJD2A-Tudor / H3K4me3 peptide binding; Potency, µM (doses to about 114 µM), for the others: at the top dose activity change, negative = inhibition, actives largely listed as inhibitors; 390,000 compounds, 4.4% hits; AID 504339, 2011; also: % is scaled to controls: 0 for no effect and ±100 for the full control effect; nearly all actives have a fitted effect of over 50% in size
G9a inh – qHTS Assay for Inhibitors of Histone Lysine Methyltransferase G9a. Histone-lysine N-methyltransferase EHMT2 (Homo sapiens), Q96KQ7. G9a H3K9 monomethylation, AlphaScreen, 2 h. Potency, µM (top dose mostly 102 µM), for inactives: at the highest dose activity, negative = inhibition, actives largely listed as inhibitors. 350,000 compounds, 8.8% hits; also: % is scaled to controls: 0 for no effect and ±100 for the full control effect; nearly all actives have a fitted effect of over 75% in size
Target sequence (Q96KQ7 913-1193 limits assumed): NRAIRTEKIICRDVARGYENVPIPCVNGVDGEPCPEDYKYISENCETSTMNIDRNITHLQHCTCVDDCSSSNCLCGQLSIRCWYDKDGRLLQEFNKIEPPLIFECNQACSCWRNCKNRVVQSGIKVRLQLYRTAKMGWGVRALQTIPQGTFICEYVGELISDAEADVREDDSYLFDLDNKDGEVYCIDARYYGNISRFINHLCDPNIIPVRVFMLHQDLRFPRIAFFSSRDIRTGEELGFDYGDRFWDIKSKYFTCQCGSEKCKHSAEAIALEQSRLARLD
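Quantitative HTS format: methyltransferase activity on a biotin-tagged H3K9 peptide is measured by AlphaScreen, using a rabbit anti-monomethyl-H3K9 antibody with streptavidin donor and anti-IgG acceptor beads. Final levels are 20 nM enzyme, 500 nM peptide, 20 uM SAM; 2 h RT.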
Sfp inh – qHTS Assay for Inhibitors of Bacillus subtilis Sfp phosphopantetheinyl transferase (PPTase) | 4'-phosphopantetheinyl transferase ffp (Bacillus subtilis), Q9F4F7 | Biochemical Sfp PPTase activity, qHTS | Potency, µM, inactives show largest response in the series, negative = inhibition, usual class: inhibitors | 310,000 compounds, 3.5% hits | AID 1490, 2009;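 also: the enzyme is Sfp with the accession as filed and its product quenches rhodamine fluorescence; 0% = enzyme reaction without inhibitor and -100% = no enzyme wells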
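After 15 min at room temperature with compound, 15 nM Sfp received 5 uM rhodamine-CoA plus 12.5 uM BHQ-2-ybbR (50 mM Hepes pH 7.6, 10 mM MgCl2). Rate came from the fluorescence difference over 30 min, ex 525/em 598 nm.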
HP1b chromo inh – HTS for Inhibitors of HP1-beta Chromodomain Interactions with Methylated Histone Tails | AlphaScreen HP1-beta / biotin-H3K9me3 peptide binding | Potency, µM (doses to about 114 µM), for the others: at the top dose activity change, negative = inhibition, most hits filed as inhibitors | 390,000 compounds, 0.56% hits; also: nearly all actives have a fitted effect of over 70% in size
Target sequence (P83916 whole entry, looked up): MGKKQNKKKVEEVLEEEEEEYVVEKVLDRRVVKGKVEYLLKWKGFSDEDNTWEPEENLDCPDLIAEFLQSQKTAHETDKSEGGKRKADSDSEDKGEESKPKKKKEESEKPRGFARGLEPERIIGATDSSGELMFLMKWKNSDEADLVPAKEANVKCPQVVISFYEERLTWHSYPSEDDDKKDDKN
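Compound inhibition of the preformed complex between 50 nM HP1-beta and 50 nM biotinylated H3K9me3 peptide was read by AlphaScreen. Buffer was PBS pH 7.4 with 0.01% Tween-20. Incubations ran 30 min at room temperature, with 10 ug/mL donor/acceptor beads.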
PLK1 PBD block – qHTS for Inhibitors of PLK1-PDB (polo-like kinase 1 - polo-box domain): Primary Screen; Serine/threonine-protein kinase PLK1 (Homo sapiens), P53350; Potency, µM, for the others: max response, negative = inhibition, actives largely listed as inhibitors; Plk1 PBD binding of FITC phosphopeptide, fluorescence polarization; 360,000 compounds, 2.8% hits; also: series mostly up to about 57 µM; % is scaled to controls: 0 for no effect and ±100 for the full control effect; nearly all actives have a fitted effect of over 65% in size
Numbers without * were called inactive; [ ] = remark or other dose. This is a sample that favours compounds with a hit; in the whole collection about 12% have one here. Calls follow the shape of the dose curve; as a rule, active = well fitted curve in the direction sought with a large enough effect; inconclusive = small, poorly fitted or top-dose-only effect, or another doubt; inactive = no such curve, though single readings can be large; an effect the other way counts as inactive or inconclusive. Potency is read from the fitted curve at half-maximal effect.

How did CCOc1cc(CNC(=O)c2ccc(C)c(NC(=O)c3nsc4ccccc34)c2)ccc1OC do in these assays?
BAZ2B block: 3%; JMJD2A Tudor: -1%; G9a inh: -29%[59 µM]; HP1b chromo inh: 14%[57 µM]

Results for COc1cccc(C(=O)NNC(=O)Cc2ccc(Cl)cc2)c1 ?
BAZ2B block: -6%; JMJD2A Tudor: 3%; G9a inh: 24%[59 µM]; Sfp inh: 19%; HP1b chromo inh: 46%; PLK1 PBD block: 1%

Results for CCOC(=O)c1c(CN2CCOCC2)oc2ccc(OC(C)=O)cc12 ?
BAZ2B block: 7%; JMJD2A Tudor: -5%; Sfp inh: 2%; HP1b chromo inh: 34%; PLK1 PBD block: 5%

Results for CCOCCCn1c(=S)[nH]c2cc(C(=O)N3CCOCC3)ccc2c1=O ?
BAZ2B block: inconclusive; JMJD2A Tudor: 22µM*; G9a inh: inconclusive; Sfp inh: 79µM*; HP1b chromo inh: 17%; PLK1 PBD block: -5%

What do the screens show for `Cc1cc(C)nc(SCC(=O)Nc2ccccc2[N+](=O)[O-])n1`?
BAZ2B block: -25%; JMJD2A Tudor: -4%; G9a inh: 8%; Sfp inh: 18%; HP1b chromo inh: -3%; PLK1 PBD block: -6%

What do the screens show for `O=C(Nc1ccc2c(c1)Cc1ccccc1-2)c1cccnc1`?
BAZ2B block: -5%; JMJD2A Tudor: -25%; Sfp inh: 0%; HP1b chromo inh: 49%; PLK1 PBD block: -9%

What do the screens show for `CCOC(=O)c1cnc(SCC(=O)N2CCC(C(N)=O)CC2)nc1N`?
BAZ2B block: -28%; JMJD2A Tudor: 3%; G9a inh: 50µM*; Sfp inh: -23%; HP1b chromo inh: 49%; PLK1 PBD block: -21%

Results for COc1ccc(Cl)cc1C(=O)Nc1nnc2n1CCS2 ?
BAZ2B block: -20%; JMJD2A Tudor: -28%; G9a inh: inconclusive; HP1b chromo inh: 7%[57 µM]

How did CC(C)(C)SCCNS(=O)(=O)c1ccc(Cl)cc1 do in these assays?
BAZ2B block: -1%; JMJD2A Tudor: 18µM*; G9a inh: 36%[12.7 µM]; Sfp inh: 9%; HP1b chromo inh: -14%; PLK1 PBD block: inconclusive

How did O=S(=O)(Nc1nc2c(s1)CCCC2)c1ccc(F)cc1 do in these assays?
BAZ2B block: -39%; JMJD2A Tudor: -6%; G9a inh: 10µM*; Sfp inh: 17%; HP1b chromo inh: 20%; PLK1 PBD block: inconclusive

Results for Cc1ccc(NC(=O)CCC(=O)c2cccs2)nc1 ?
BAZ2B block: inconclusive; JMJD2A Tudor: inconclusive; G9a inh: 45µM*; HP1b chromo inh: 4%; PLK1 PBD block: -10%

How did C/C=C/C=C/C(=O)Nc1nccs1 do in these assays?
BAZ2B block: -4%; JMJD2A Tudor: inconclusive; G9a inh: -11%[59 µM]; Sfp inh: 35µM*; HP1b chromo inh: 24%; PLK1 PBD block: -3%

What do the screens show for `O=C1CS(=O)(=O)C2(C(=O)N(Cc3ccccc3Cl)c3ccccc32)N1c1ccc(F)cc1` (stereo unspecified)?
BAZ2B block: -3%[57.1 µM]; JMJD2A Tudor: -30%; G9a inh: inconclusive; HP1b chromo inh: -13%

What do the screens show for `Cc1ccc2c(c1)-c1c(cnn1CC(=O)N(Cc1ccco1)C1CCCCC1)CO2`?
BAZ2B block: -39%; JMJD2A Tudor: inconclusive; G9a inh: -18%[59 µM]; Sfp inh: -12%; HP1b chromo inh: -8%; PLK1 PBD block: -5%

What do the screens show for `COc1ccc(C(=O)Nc2ccc(S(=O)(=O)N3CCc4ccccc43)cc2)cc1`?
JMJD2A Tudor: -24%; HP1b chromo inh: 14%; PLK1 PBD block: -8%

What do the screens show for `CCN(CC)CCCN(C(=O)c1ccccc1F)c1nc(-c2ccc(OC)cc2)cs1`?
BAZ2B block: inconclusive; JMJD2A Tudor: inconclusive; Sfp inh: -16%; HP1b chromo inh: 18%; PLK1 PBD block: -9%

How did O=[N+]([O-])c1cc([N+](=O)[O-])c(Oc2cccnc2Br)cc1NN1CCCCC1 do in these assays?
BAZ2B block: inconclusive; JMJD2A Tudor: inconclusive; G9a inh: 40µM*; Sfp inh: 2%; HP1b chromo inh: inconclusive; PLK1 PBD block: -14%

How did COc1cccc(/C=N/Nc2snc(SC)c2C#N)c1 do in these assays?
BAZ2B block: -37%; JMJD2A Tudor: -17%; G9a inh: inconclusive; Sfp inh: 56µM*; HP1b chromo inh: 10%; PLK1 PBD block: inconclusive

What do the screens show for `Cc1cccn2cc(COc3ccc(-c4ccccc4)cc3)nc12`?
BAZ2B block: inconclusive; JMJD2A Tudor: -25%; G9a inh: -2%[59 µM]; Sfp inh: 35µM*; HP1b chromo inh: -4%; PLK1 PBD block: 0%

What do the screens show for `COc1cc2c(cc1OC)C1=C(C#N)CC/C(=N\S(=O)(=O)c3ccccc3)N1CC2`?
BAZ2B block: -5%; JMJD2A Tudor: -30%; G9a inh: 79µM*; Sfp inh: -12%; HP1b chromo inh: 29%; PLK1 PBD block: 1%

How did Cc1ccc(C(=O)c2oc3ccccc3c2NC(=O)COc2ccccc2Cl)cc1 do in these assays?
BAZ2B block: 50µM*; JMJD2A Tudor: -9%; G9a inh: -38%[59 µM]; HP1b chromo inh: 37%

How did COc1ccc(C2C=C(C34CC5CC(CC(C5)C3)C4)NC(=S)N2)cc1 (stereo unspecified) do in these assays?
BAZ2B block: inconclusive; JMJD2A Tudor: inconclusive; G9a inh: inconclusive; Sfp inh: 2%; HP1b chromo inh: -7%; PLK1 PBD block: 12µM*

How did CCOc1cc(C2C(C(=O)OC)=C(C)NC3=C2C(=O)c2ccccc23)cc(Cl)c1O (stereo unspecified) do in these assays?
BAZ2B block: inconclusive; JMJD2A Tudor: -24%; G9a inh: inconclusive; HP1b chromo inh: -12%

What do the screens show for `COC(=O)Nc1ccc(S(=O)(=O)N2CCCC(C(=O)N3CC(C)OC(C)C3)C2)cc1` (stereo unspecified)?
BAZ2B block: 0%; JMJD2A Tudor: -11%; Sfp inh: 2%; HP1b chromo inh: 30%; PLK1 PBD block: -6%

Results for Cc1ccc(/C=N/Nc2ccc(F)cc2)s1 ?
BAZ2B block: inconclusive; JMJD2A Tudor: inconclusive; G9a inh: 50µM*; Sfp inh: 1%; HP1b chromo inh: -8%; PLK1 PBD block: -13%

Results for O=C(NCC1CCCO1)c1cc([N+](=O)[O-])ccc1Cl (stereo unspecified) ?
BAZ2B block: 2%; JMJD2A Tudor: 1%; G9a inh: 50µM*; Sfp inh: 17%; HP1b chromo inh: 15%; PLK1 PBD block: 0%
